Results as given in the OligoGym collection.

molecular target: PPM1E; test: pooled miR-30 sensor sort-seq; sequence = guide strand; settings: shRNA
Note: reference of the scale not given here.

| Sequence | sensor-assay potency score (higher = more potent) |
| --- | --- |
| TACAGCTTTGTTCATGTCCCTC | -0.388 |
| TTACATTTAAGAATTGAGCCAT | 0.639 |
| TTTGGATTAAACCTGAATCTGT | -0.682 |
| TTTCTCACAAGCATAACCTGGG | 0.732 |
| TATATTTGTAGAGCTGCTGCAG | 0.13 |
| TTGCTTTCTTTGGTGCACCAGG | -0.843 |
| TTGCTTGCTTCTATTTGTGTGA | -0.309 |
| TAGATTGAAAACACTGTACTTT | 0.776 |
| TAGTTCAACAGCTTGGCCCTTT | 0.206 |
| TTTTAGATTGAAAACACTGTAC | 0.00481 |
| TATTTGTGTGAGATCTAGGTAG | 0.201 |
| TAAAACTTTGGATTAAACCTGA | -0.0256 |

molecular target: PPM1F; test: as above; settings: shRNA

| Sequence | sensor-assay potency score (higher = more potent) |
| --- | --- |
| AAGGTCTGTCTGTAGCAGCTGT | -0.309 |
| TTAAATTATATGACACAACAGG | -0.831 |
| TCTGTCTGTAGCAGCTGTGAAA | -1.23 |
| TACCTCGCAGCATCCACGCCTC | -0.377 |
| TAAATTATATGACACAACAGGT | -0.732 |
| TATGACACAACAGGTCATCTTG | -0.621 |
| TTCTGGTCTGTGTGGCTCCATC | -1.7 |
| TTATATGACACAACAGGTCATC | -0.681 |
| TTTCCTGAGAAACATCTGGTCG | -0.801 |
| AACATCTGGTCGGTGCGCCGGA | -0.815 |
| ATATCTGTAAATATGAACCCAC | -0.596 |
| TCAAACACAGCAAAGTAGGCGC | -0.108 |

molecular target: PPM1J; test: as above; settings: shRNA

| Sequence | sensor-assay potency score (higher = more potent) |
| --- | --- |
| ACAGTCAGTAGTGACATCCCAC | -0.629 |
| TTCACTGCCTAGCAGCTCTGGT | -0.516 |
| TCTTTTTGTAGGCCCAGCCGGT | -1.16 |
| TAGCAGGTAGATCACAACCAGT | -1.29 |
| TAGATCACAACCAGTGCACAGC | -0.65 |
| TCGATCTTTTTGTAGGCCCAGC | -1.4 |
| TTGGATATAGCGGACATCCCTT | -0.328 |
| TACTCCTGTAACACTCCTCCGA | -0.279 |
| TTGATGACCTCGGCGTAGCCTG | -0.901 |
| TTCCGGACAATGATGGCCCTGC | 0.189 |
| AAGTATCTCTACCAGGTCCTTT | -0.98 |
| TAGCACATCATCTGGGCAGTGC | -0.403 |

molecular target: PPP1R13B; test: as above; settings: shRNA

| Sequence | sensor-assay potency score (higher = more potent) |
| --- | --- |
| TTCCTTGGCAACCAACATCTGC | -1.09 |
| TTTCTTCAGCTTGTTCTCCTGG | 0.329 |
| TTAACTGACTTATTTAAGGCGC | 0.229 |
| TACACTGCTTTAACTGACTTAT | -0.93 |
